Screening data (PubChem BioAssay)
This is a sample that favours compounds with a hit; in the whole collection about 1.1% have one here.
LRH-1 inv ag – NR5A2 inverse agonism in reporter assay. inhibition, % at 3.6 µM. AID 602396. HEK293T StAR-luciferase reporter, LRH-1 transfected, 24 h. 360,000 tested, 0.13% active. O00482;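 active means inhibition above the mean inhibition of all tested compounds plus 3 SD, cut at about 73% in these data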;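 further: 0% = DMSO wells and 100% = reporter-only cells lacking LRH-1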
Gli-Sufu antag – Gli-Sufu pathway antagonism | Sufu-KO-LIGHT fibroblasts, Gli luciferase reporter luminescence | AID 588413 | inhibition, % at 5 µM | 340,000 tested, 0.74% active;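 active means inhibition above about 55%, limit read from the data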;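 further: 0% = DMSO-treated cells and 100% = wells with medium but no cells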
NCOA2 inhibitor – human SRC2 (NCOA2) inhibition; Q15596; HEK293 GAL4-SRC2 luciferase reporter, luminescence; inhibition, % at 9 µM; 370,000 tested, 0.17% active;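 active means inhibition above the mean inhibition of all tested compounds plus 3 SD, set per campaign, cut at about 52% in these data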;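 further: 0% = DMSO treated cells and 100% = cells given Gossypol at 36 µM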
Target sequence (Q15596 whole entry, looked up, the tested form may be a part): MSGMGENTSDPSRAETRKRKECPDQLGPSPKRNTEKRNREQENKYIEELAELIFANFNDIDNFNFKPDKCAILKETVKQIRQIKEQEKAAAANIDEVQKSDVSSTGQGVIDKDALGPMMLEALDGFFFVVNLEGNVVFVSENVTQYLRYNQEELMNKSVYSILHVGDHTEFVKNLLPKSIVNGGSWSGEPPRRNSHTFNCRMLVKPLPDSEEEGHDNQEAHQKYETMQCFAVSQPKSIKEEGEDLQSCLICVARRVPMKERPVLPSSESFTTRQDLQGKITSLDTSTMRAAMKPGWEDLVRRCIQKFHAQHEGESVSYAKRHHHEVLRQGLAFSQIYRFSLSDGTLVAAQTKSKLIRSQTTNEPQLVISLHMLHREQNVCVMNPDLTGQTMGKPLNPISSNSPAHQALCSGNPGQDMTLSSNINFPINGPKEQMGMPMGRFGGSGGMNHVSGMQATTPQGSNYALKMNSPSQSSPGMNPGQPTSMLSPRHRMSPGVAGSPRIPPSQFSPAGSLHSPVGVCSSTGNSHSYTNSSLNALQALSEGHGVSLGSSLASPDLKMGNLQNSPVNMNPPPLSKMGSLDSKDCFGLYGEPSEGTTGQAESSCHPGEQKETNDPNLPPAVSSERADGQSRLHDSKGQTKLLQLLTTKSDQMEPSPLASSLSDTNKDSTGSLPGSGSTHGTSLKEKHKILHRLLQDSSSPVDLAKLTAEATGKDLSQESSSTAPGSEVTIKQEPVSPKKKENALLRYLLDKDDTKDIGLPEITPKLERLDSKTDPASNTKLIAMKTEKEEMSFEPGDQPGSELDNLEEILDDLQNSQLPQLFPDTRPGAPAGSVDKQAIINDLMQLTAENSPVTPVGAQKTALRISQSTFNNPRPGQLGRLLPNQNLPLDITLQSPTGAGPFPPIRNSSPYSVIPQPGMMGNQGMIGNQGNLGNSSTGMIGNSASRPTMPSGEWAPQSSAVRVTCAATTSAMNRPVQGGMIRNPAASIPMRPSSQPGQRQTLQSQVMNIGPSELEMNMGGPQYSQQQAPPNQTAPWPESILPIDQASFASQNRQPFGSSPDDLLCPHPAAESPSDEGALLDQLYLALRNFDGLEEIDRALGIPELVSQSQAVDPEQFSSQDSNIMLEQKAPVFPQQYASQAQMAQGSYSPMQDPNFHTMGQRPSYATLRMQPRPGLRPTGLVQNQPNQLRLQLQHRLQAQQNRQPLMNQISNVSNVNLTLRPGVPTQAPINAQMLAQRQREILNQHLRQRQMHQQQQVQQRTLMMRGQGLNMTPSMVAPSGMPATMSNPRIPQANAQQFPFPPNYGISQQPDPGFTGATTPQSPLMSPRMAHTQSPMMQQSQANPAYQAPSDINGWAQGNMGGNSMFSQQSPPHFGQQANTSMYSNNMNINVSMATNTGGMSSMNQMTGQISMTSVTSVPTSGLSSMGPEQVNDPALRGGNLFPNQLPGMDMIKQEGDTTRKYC
NCOA1 inh – inhibitors of human steroid receptor coactivator 1 (SRC1); 360,000 tested, 0.12% active; Q15788; inhibition, % at 3.6 µM; HEK293 GAL4-SRC1 luciferase reporter, luminescence; AID 588354;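 active means inhibition above the campaign mean plus 3 SD, with each screening campaign given its own cutoff, cut at about 60% in these data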;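 further: 0% = DMSO treated cells and 100% = gossypol at 36 µM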
Shn3 inh set2 – Schnurri-3 reporter inhibition in Clone20 osteoblasts; Clone20 osteoblast Shn3 3'UTR firefly luciferase, 24 h; inhibition, % at 12.5 µM; 360,000 tested, 0.52% active; AID 588674;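 active means mean inhibition of at least 75% with every replicate also reaching 75%; inconclusive means mean inhibition at least 75% but some replicate below; inactive means mean inhibition below 75%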;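 further: 0% = median of neutral control wells and 100% = pilot-screen positive control compound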
NCOA3 inh – inhibitors of human steroid receptor coactivator 3 (SRC3) | Q9Y6Q9 | HEK293 GAL4-SRC3 luciferase reporter, luminescence | inhibition, % at 3.6 µM | 360,000 tested, 0.17% active | AID 588352;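 active means inhibition above a per-campaign cutoff, the mean of all compounds plus 3 SD, cut at about 60% in these data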;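 further: 0% = DMSO-treated cells and 100% = gossypol-treated cells at 36 µM; higher means less SRC3-driven luciferase light from the GAL4 reporter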
Gli antag conf – Gli-SUFU antagonism confirmation, single concentration | inhibition, % at 5 µM | shares compounds with Gli-Sufu antag | AID 602428 | Sufu-KO-LIGHT cells, Gli luciferase reporter, luminescence | 2,500 tested, 40% active;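 active means mean inhibition at 5 µM reaching about 45%, limit read from the data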;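 further: plate controls were DMSO-treated cells for no effect and wells lacking cells for full effect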
Gli cytotox – counter-screen for Gli-SUFU antagonists: cytotoxicity | cytotoxicity, % at 5 µM | 2,500 tested, 32% active | shares compounds with Gli-Sufu antag | AID 651994 | Sufu-KO-LIGHT cells cytotoxicity, ATP luminescence;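 active means mean cytotoxicity at 5 µM above about 25%, limit read from the data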;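 further: cells exposed to compound overnight for roughly 16 to 18 hours; plate controls were DMSO wells with cells for no effect and medium without cells for full effect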
Wnt3a counter – counter-screen for Gli-SUFU antagonists: Wnt3a reporter inhibition; inhibition, % at 6.25 µM; shares compounds with Gli-Sufu antag; Wnt-LIGHT cells, Wnt3a-driven luciferase reporter, luminescence; 2,500 tested, 20% active; AID 651995;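 active means mean inhibition above about 25%, limit read from the data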
An asterisk follows results filed as active; u = inconclusive; x = not tested or not shown.

SMILES	LRH-1 inv ag	Gli-Sufu antag	NCOA2 inhibitor	NCOA1 inh	Shn3 inh set2	NCOA3 inh	Gli antag conf	Gli cytotox	Wnt3a counter
C#CC[N+](C)(C)CCCCCCCCCCCC	53	84*	31	39	77	59	81*	28*	22
Cc1nc2ccc(S(=O)(=O)NCC(=O)NCc3ccc(F)cc3)cc2s1	x	x	2	x	x	x	x	x	x
CN1C(=CC=C2C=C(I)C(=O)C(I)=C2)C(C)(C)c2ccccc21	-38	41	13	10	80	6	x	x	x
N#CCC[C@@H]1CC[C@]2(CCCN(C(=O)C3CCCCC3)C2)O1	x	x	-3	x	x	x	x	x	x
C[C@@H]1COc2cc(Br)ccc2S(=O)(=O)N1Cc1cn(CC2CCCCC2)nn1	x	x	-28	x	x	x	x	x	x
CC(=O)Nc1ccc(S(=O)(=O)N2c3ccccc3C(C)=CC2(C)C)cc1	24	57*	-2	-25	-16	13	52*	54*	23
COc1ccc(S(=O)(=O)N2CCOCC2)cc1C(=O)N1CCCC1	-22	61*	-7	-3	8	21	20	10	-3
Cn1ncc(Cl)c1C(=O)N1CCN(C23CC4CC(CC(C4)C2)C3)CC1	18	99*	-4	-10	9	12	26	4	-14
O=C(N/N=C/c1sc(N2CCOCC2)nc1-c1ccccc1)c1ccc(O)cc1	3	-7	-66	-80	-1	-2	x	x	x
Cc1ccc(NC(=O)CSc2n[nH]c(-c3ccco3)n2)c(C)c1	27	57*	5	12	8	-3	21	-3	-18
CN(C)c1ccccc1C(=O)N1CCCC(C(=O)c2ccc3ccccc3c2)C1 (stereo unspecified)	2	61*	9	1	2	21	26	7	-20
COc1ccc(/C=N\NC(=O)c2c(C)nc3ccc(Br)cn23)cc1	28	61*	15	3	4	-8	50*	48*	-30
O=C1NC(=O)C(=CC=Cc2ccccc2)S1	-59	x	-19	-49	-27	-41	x	x	x
Cc1ccc(S(=O)(=O)N2C[C@@H]3CCCC[C@@H]3[C@@H](C)[C@H]2c2cn(Cc3ccccc3)c3ccccc23)cc1	7	88*	4	-40	81	1	85*	32*	7
COC(=O)[C@]12C[C@H](CC(=O)NCCc3ccccc3OC)C(=O)N(Cc3ccco3)C1=C[C@H](C(C)(C)C)O[C@@H]2C	x	x	26	x	x	x	x	x	x
O=C(COC(=O)CSc1ccc(F)cc1)NC1CC1	-2	x	-14	-11	2	12	x	x	x
CC(C)N1C(=O)S/C(=C/c2ccc3c(c2)n(C)c(=O)n3C)C1=O	-8	11	-15	-27	2	-11	x	x	x
COc1ccc(Cl)cc1NC(=O)C(OC)c1ccccc1 (stereo unspecified)	5	2	-2	-51	4	7	x	x	x
CCN(CCNC(=O)[C@H]1C=C(OC)C(=O)C[C@H](c2ccccc2)[C@H]1C)C(C)=O	x	x	4	x	x	x	x	x	x
CCOc1ccc(-n2c(SCC(=O)Nc3cccc4ccccc34)nnc2-c2ccncc2)cc1	x	x	-25	x	x	x	x	x	x
Cc1ccc(S(=O)(=O)/N=C2\C=C(Nc3cccc(C(=O)O)c3)C(=O)c3ccccc32)cc1	-44	-22	-51	-17	-27	-11	x	x	x
Cc1ccc(-c2c[n+]3c(n2-c2ccccc2)CCC3)cc1	29	80*	30	31	91*	32	83*	34*	36*
CCOc1ccc(-c2[nH]ncc2-c2ccccc2)c(O)c1	-7	55*	-3	-20	33	10	21	21	-20
C=C1C(=O)O[C@@H]2[C@H]3O[C@]3(C)CC/C=C(\C)CC[C@@H]12	3	0	3	14	-21	-6	x	x	x
COc1ccc(C2C(C(=O)Nc3ccc(F)cc3)CCC(=O)N2c2ccc(OC)cc2)cc1 (stereo unspecified)	x	x	-10	x	x	x	x	x	x
